Potency data for 99 compounds are collected here from ChEMBL document CHEMBL1201862, “PubChem BioAssay data set” (2004).

Molecules are shown by their SMILES. The campaign covered roughly 400,000 compounds. About 2,100 (0.53%) were called active. Not shown: some 14% with an inconclusive outcome. No rule for the calls is given here. For the sample, actives were picked, then their nearest neighbours and some compounds at random.

Chain of Ataxin-2 (Homo sapiens) (Q99700 whole entry): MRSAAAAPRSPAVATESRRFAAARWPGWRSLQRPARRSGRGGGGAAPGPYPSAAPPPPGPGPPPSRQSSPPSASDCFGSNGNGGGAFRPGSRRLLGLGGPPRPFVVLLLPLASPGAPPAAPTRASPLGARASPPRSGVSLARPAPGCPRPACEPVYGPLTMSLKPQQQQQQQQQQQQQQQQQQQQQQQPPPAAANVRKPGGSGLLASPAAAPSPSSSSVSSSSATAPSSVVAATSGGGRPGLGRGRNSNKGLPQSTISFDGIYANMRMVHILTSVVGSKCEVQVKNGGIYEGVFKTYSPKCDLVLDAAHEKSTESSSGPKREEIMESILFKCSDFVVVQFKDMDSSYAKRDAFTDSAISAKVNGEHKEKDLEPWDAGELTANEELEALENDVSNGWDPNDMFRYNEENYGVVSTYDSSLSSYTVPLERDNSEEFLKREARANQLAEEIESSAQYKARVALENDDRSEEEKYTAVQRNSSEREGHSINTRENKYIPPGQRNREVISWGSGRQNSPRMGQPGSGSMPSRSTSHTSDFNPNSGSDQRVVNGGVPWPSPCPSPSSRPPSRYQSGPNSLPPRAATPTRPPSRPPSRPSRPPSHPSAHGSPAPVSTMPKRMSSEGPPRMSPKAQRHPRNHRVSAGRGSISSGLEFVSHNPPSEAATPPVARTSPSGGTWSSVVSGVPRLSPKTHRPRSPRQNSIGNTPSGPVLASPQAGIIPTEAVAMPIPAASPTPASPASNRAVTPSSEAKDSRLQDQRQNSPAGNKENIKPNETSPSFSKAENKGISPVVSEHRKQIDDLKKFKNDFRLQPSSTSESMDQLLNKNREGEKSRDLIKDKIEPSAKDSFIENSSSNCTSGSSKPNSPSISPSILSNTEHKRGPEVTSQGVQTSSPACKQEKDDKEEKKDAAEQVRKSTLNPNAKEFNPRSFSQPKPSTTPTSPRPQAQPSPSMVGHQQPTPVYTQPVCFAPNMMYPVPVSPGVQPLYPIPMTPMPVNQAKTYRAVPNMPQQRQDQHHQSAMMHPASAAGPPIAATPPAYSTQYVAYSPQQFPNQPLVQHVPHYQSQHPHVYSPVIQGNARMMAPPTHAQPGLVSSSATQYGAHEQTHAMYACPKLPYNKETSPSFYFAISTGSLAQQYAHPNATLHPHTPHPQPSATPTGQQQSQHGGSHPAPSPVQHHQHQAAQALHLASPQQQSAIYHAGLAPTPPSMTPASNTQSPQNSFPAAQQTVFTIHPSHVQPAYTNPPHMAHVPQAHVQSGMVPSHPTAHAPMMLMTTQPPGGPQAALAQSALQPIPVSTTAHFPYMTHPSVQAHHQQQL

This assay has as its target Ataxin-2 (Homo sapiens) (UniProt Q99700). The assay is described as follows: qHTS for Inhibitors of ATXN expression. Type of assay: functional.
In the case of `Clc1ccc(-c2nc(N3CCCCC3)nc3ccccc23)cc1`, the Potency result is “inactive”.

In the case of `COc1ccc(C2=NN(C(=O)COC(=O)c3ccc(S(C)(=O)=O)c([N+](=O)[O-])c3)C(c3ccco3)C2)cc1` (centres undefined), the Potency was 23.8 µM (active).

Regarding `Cn1cccc1C1C=C(c2ccc(C(C)(C)C)cc2)Nc2ncnn21` (centres undefined), the Potency entry was “inactive”.

For `CC(=O)Nc1ccc(OC(F)(F)Cl)cc1`, the Potency result was “inactive”.

As to `COc1cc(C(CCN2CCCC(C)C2)c2c(OC)cc(OC)c3c(-c4ccccc4)cc(=O)oc23)cc(OC)c1OC` (centres undefined), the Potency was 31.6 µM (active).

As for `Cc1ccccc1/C=C/c1cc[n+](C)cc1`, the Potency entry was “inactive”.

For the compound `CC(C)c1cccc(-c2csc(C(O)c3ccc(F)c(F)c3)n2)c1` (centres undefined), the Potency was 39.8 µM (active).

For the compound `Cc1c(O)ccc2cc(S(=O)(=O)c3ccccc3)c(=O)oc12`, the Potency entry is “inactive”.

Take `Cc1ccc2nc(N3CC(C)OC(C)C3)nc(-c3ccccc3)c2c1` (centres undefined): the Potency result is “inactive”.

In the case of `Cc1ccccc1C(=O)Nc1cc(C(F)(F)F)ccc1-n1cncn1`, the Potency entry was “inactive”.

In the case of `CCCc1c(C(=O)N/N=C/c2ccc(OCc3ccc(F)cc3)cc2)nnn1-c1nonc1N`, the Potency result was “inactive”.

For `O=C(COCc1cc(-c2ccco2)on1)NC1CCCCC1`, the Potency result is “inactive”.

Regarding `O=C(OC1CCOC1=O)c1cc(-c2cccs2)nc2ccccc12` (centres undefined), the Potency result is “inactive”.

As for `COc1ccccc1CCNC(=O)Cc1c(C)c2ccc(O)cc2oc1=O`, the Potency result was “inactive”.

Regarding `Cc1ccc(/C=N/N2CCCCC2)o1`, the Potency entry was “inactive”.

Regarding `Cc1cc(C(=O)c2ccc(Cl)cc2)c(NC(=O)CCl)s1`, the Potency is 39.8 µM (active).

Turning to `Cc1ccc(NC(=O)Cc2nc(-c3c[nH]c(C(=O)N4CCCC4)c3)cs2)c(C)c1`, the Potency entry is “inactive”.

Regarding `Cc1ccccc1NC(=O)c1cc(S(=O)(=O)N2CCCCC2)ccc1N1CCOCC1`, the Potency entry was “inactive”.

On to `Cc1ccc(NC(=O)COC(=O)[C@H](C)N2C(=O)C3CC=CCC3C2=O)cc1S(=O)(=O)N(C)C` (some centres undefined), for which the Potency entry is “inactive”.

In the case of `CCOc1ccc(C(C)NC(=O)c2cccs2)cc1OCC` (centres undefined), the Potency result was “inactive”.

For the compound `Cc1ccc(S(=O)(=O)NC23CC4CC(CC(C4)C2)C3)cc1`, the Potency result is “inactive”.

In the case of `COc1ccc2c(-c3ccc(OCCN4CCCCC4)cc3)c(-c3ccccc3OC)sc2c1`, the Potency was 39.8 µM (active).

Take `COc1ccc(C2c3c(ncn(CCCO)c3=N)Oc3ccc4ccccc4c32)cc1` (centres undefined): the Potency was 25.1 µM (active).

Take `O=C(Nc1nc2c(s1)CN(Cc1ccccc1)CC2)C1CCC1`: the Potency entry is “inactive”.

Regarding `Cc1cc2n(n1)C(c1ccccc1)CC(c1ccc(Br)cc1)=N2` (centres undefined), the Potency entry is “inactive”.

Take `N#Cc1c(-c2cccc(Br)c2)cc(-c2ccco2)nc1O`: the Potency result was “inactive”.

For the compound `CC(C)CCN1C(=O)C2(OCCCO2)c2cc(Cl)ccc21`, the Potency entry was “inactive”.

Turning to `CCOC(=O)c1c(NC(=O)c2ccc(S(=O)(=O)N3CCC(C)CC3)cc2)sc2c1CCN(CC)C2`, the Potency entry is “inactive”.

Turning to `O=[N+]([O-])c1ccc(-c2csc(N3CCCCCC3)n2)cc1`, the Potency result is “inactive”.

For the compound `CCN1CCc2c(sc(NC(=O)Nc3ccc(Cl)c(Cl)c3)c2C(N)=O)C1`, the Potency result is “inactive”.

With `O=S(=O)(Nc1nc2n(n1)C(c1ccc(F)cc1)C=C(c1ccccc1)N2)c1ccc(Cl)cc1` (centres undefined), the Potency entry was “inactive”.

As to `CSc1nc(-c2ccc(N(C)C)cc2)c(C#N)c(=O)n1C`, the Potency result is “inactive”.

On to `O=S(=O)(CC(CN1CCCCC1)N1CCCCC1)c1ccccc1` (centres undefined), for which the Potency is 31.6 µM (active).

As for `COc1ccc(Nc2cc(C)c3cc(NC(=O)c4cc(OC)cc(OC)c4)ccc3n2)cc1`, the Potency result was “inactive”.

Regarding `O=C(c1ccc(F)cc1)C1CCN(C(=O)c2ccccc2F)CC1`, the Potency result was “inactive”.

For `COc1ccc(CC(=O)NNC2=Nc3cccc4cccc2c34)cc1`, the Potency entry is “inactive”.

With `Cc1nnc2ccc(-c3ccc(NC(=O)c4ccco4)cc3)nn12`, the Potency entry was “inactive”.

As to `NNc1ncnc2sc3c(c12)CCC3`, the Potency result was “inactive”.

Regarding `Cc1ccc(S(=O)(=O)c2c(N)n(-c3ccccc3)c3nc4ccccc4nc23)cc1`, the Potency result was “inactive”.

On to `Nc1cccc2c1C(=O)N(C(=O)c1cccc(S(=O)(=O)N3CCCC3)c1)C2=O`, for which the Potency result was “inactive”.

`O=C(Nc1nc[nH]n1)c1cccc(S(=O)(=O)N2CCOCC2)c1`: the Potency entry was “inactive”.

For the compound `CC(C)NC(=O)Nc1ccc2c(c1)C(=O)N([C@H](C)CO)C[C@H](C)[C@@H](CN(C)Cc1ccc(C(F)(F)F)cc1)OCCCC[C@H](C)O2`, the Potency was 20 µM (active).

Take `Cc1cc(C)cc(NC(S)=NCCN(C2CCCCC2)C2CCCC2)c1`: the Potency was 39.8 µM (active).

On to `Nc1ncn([C@H]2O[C@@H](CO)[C@@H](O)[C@@H]2O)c(=O)n1`, for which the Potency was 5.01 µM (active).

`COc1ccc(/C=C2\SC(=S)N(CC(=O)NNC(=O)c3ccncc3)C2=O)cc1`: the Potency result was “inactive”.

Turning to `CC1CCN(c2ccc3c(c2)S(=O)(=O)c2cc(C(=O)O)ccc2C3=O)CC1`, the Potency result is “inactive”.

For the compound `CCc1cccc2sc(N3CCN(C(=O)c4ccc([N+](=O)[O-])o4)CC3)nc12`, the Potency is 39.8 µM (active).

For the compound `CC(=O)Nc1cccc(-c2ccnc3c2CC(C(=O)Nc2ccc(F)c(Cl)c2)O3)c1` (centres undefined), the Potency is 22.4 µM (active).

`Cc1c(-c2ccccc2)c(=O)oc2c(CN3CCN(C)CC3)c(O)ccc12`: the Potency entry is “inactive”.

For `CCOC(=O)c1c(C)[nH]c(C)c1C(=O)COC(=O)c1ccc(S(=O)(=O)C(F)F)cc1`, the Potency entry was “inactive”.

`CC(=O)Nc1ccc(S(=O)(=O)Nc2nc(C)cc(-n3nc(C)cc3C)n2)cc1`: the Potency entry is “inactive”.

Take `Cc1ccc(-c2nc3ccc(C)cn3c2Cc2ccsc2)cc1`: the Potency was 22.4 µM (active).

In the case of `O=C(CN1C(=O)NC2(CCCC2)C1=O)Nc1nc(-c2ccccc2)cs1`, the Potency entry is “inactive”.

Take `Nc1cccc2c1C(=O)N(C(=O)c1ccco1)C2=O`: the Potency entry is “inactive”.

`COc1cccc2oc3cc(C#CC4(O)CCCCC4)ccc3c(=O)c12`: the Potency is 22.4 µM (active).

For `N#Cc1c(N)n(CCOC(=O)c2ccc(Cl)cc2)c2nc3ccccc3nc12`, the Potency result is “inactive”.

Take `CC(CCc1ccccc1)NC(=O)C1CCC1` (centres undefined): the Potency result is “inactive”.

For the compound `NSc1nc(N)c2nc(-c3ccccc3)c(-c3ccccc3)nc2n1`, the Potency result is “inactive”.

Regarding `COc1ccc(Cn2c(C(=O)O)c(CNCCc3ccco3)c3ccc(C)cc32)cc1`, the Potency is 31.6 µM (active).

With `Nc1c(C(=O)Nc2ccccc2F)sc2nc(-c3ccco3)ccc12`, the Potency entry is “inactive”.

In the case of `N=c1c(C(=O)NC2CCCC2)cc2c(=O)n3ccccc3nc2n1Cc1ccccc1`, the Potency result was “inactive”.

On to `CCOc1cc(/C=C2/C(=O)ON=C2C)cc(Br)c1O`, for which the Potency entry was “inactive”.

As to `CNc1snc(C)c1C(=O)OCC(=O)N(C)c1ccccc1`, the Potency entry is “inactive”.

Turning to `O=C(CN1C(=O)NC2(CCCC2)C1=O)NNC(=O)c1ccccc1F`, the Potency entry is “inactive”.

For the compound `O=C(NC1CC1)c1cccc(S(=O)(=O)N2CCOCC2)c1`, the Potency entry is “inactive”.

`Cc1ccc(-c2cc(C(F)(F)F)n3ncc(C(=O)N4CCCCC4c4cccnc4)c3n2)cc1` (centres undefined): the Potency entry was “inactive”.

As for `CN=C(S)Nc1ccc(OCc2ccccc2)cc1`, the Potency result is “inactive”.

`Cc1c(C=O)c(C=O)c(C)n1Cc1ccccc1`: the Potency is 35.5 µM (active).

For `Nc1nnnn1/N=C/c1cc(Cl)ccc1O`, the Potency entry was “inactive”.

Regarding `Clc1cccc(CSc2ccc(-c3ccco3)nn2)c1`, the Potency result is “inactive”.

For the compound `O=C(O)c1cc(Cl)c(Cl)cc1C(=O)N(Cc1ccccc1)Cc1ccccc1`, the Potency result is “inactive”.

Regarding `CNc1nc(NCC2CCCCC2)c2sccc2n1`, the Potency is 12.6 µM (active).

For the compound `CCOc1ccc(/C=N/NC(=O)Cc2cccs2)cc1`, the Potency entry was “inactive”.

With `COc1ccc(C(=O)/C=C/Sc2nc3ccccc3o2)cc1`, the Potency is 39.8 µM (active).

Regarding `COCCCn1c(=N)c(C(=O)NC2CCCC2)cc2c(=O)n3cccc(C)c3nc21`, the Potency entry was “inactive”.

For the compound `Nc1c(C(=O)NCCN2CCOCC2)c2nc3ccccc3nc2n1-c1ccccc1`, the Potency result is “inactive”.

Regarding `COc1c(CC=C(C)C)cc(C2CC(=O)c3c(O)cc(O)cc3O2)cc1CC=C(C)C` (centres undefined), the Potency is 39.8 µM (active).

`COc1ccccc1N(C(C)=O)C1=C(Cl)C(=O)c2ccccc2C1=O`: the Potency entry was “inactive”.

Turning to `Fc1ccc(-c2nnc3ccc(N4CCc5ccccc5C4)nn23)cc1`, the Potency is 35.5 µM (active).

On to `Cc1ccc(C(=O)Nc2nc3n(n2)C(c2ccc(F)cc2)C=C(c2ccccc2)N3)cc1` (centres undefined), for which the Potency result was “inactive”.

For the compound `CCCCc1cc(-c2nnc(S)o2)c2ccccc2n1`, the Potency entry was “inactive”.

Take `COc1cccc(CNC(=O)C2CCN(c3nnc(N4CCCC4=O)s3)CC2)c1`: the Potency result was “inactive”.

For `COc1ccc2nc(-c3ccco3)c(-c3ccco3)nc2c1`, the Potency result was “inactive”.

As for `Brc1cc(-c2ccccc2)nc(-c2ccccc2)n1`, the Potency was 39.8 µM (active).

Turning to `COc1ccc2[nH]c(SCC(=O)NC(C)c3ccccc3)nc2c1` (centres undefined), the Potency entry was “inactive”.

Consider `COCCCn1c(=N)c(C(=O)NC2CCCC2)cc2c(=O)n3ccccc3nc21`, for which the Potency result was “inactive”.

For the compound `CCN1C(=O)c2cccc3c(S(=O)(=O)NC(Cc4ccccc4)C(=O)O)ccc1c23` (centres undefined), the Potency entry is “inactive”.

In the case of `C[n+]1c(-c2ccccc2)cc2c(=Cc3ccccc3)c3ccccc3n21`, the Potency was 23.8 µM (active).

As to `COc1ccccc1CNC(=O)Nc1nc(C(N)CCc2ccccc2)cs1` (centres undefined), the Potency was 39.8 µM (active).

In the case of `COCCCNC(=O)c1c(N)n(-c2cccc(S(N)(=O)=O)c2)c2nc3ccccc3nc12`, the Potency entry was “inactive”.

In the case of `CCN(CC(=O)Nc1ccc(NC(C)=O)cc1)C(=O)CSC(=S)N1CCCC1`, the Potency is 3.55 µM (active).

Regarding `CN(C)c1ccc(/C=C/c2nc(O)c3ccccc3n2)cc1`, the Potency result is “inactive”.

In the case of `C=CC[C@H](CC(=O)N(CCO)Cc1ccccc1)C(=O)N[C@@H](COC(=O)[C@@H](CC=C)Cc1ccc(F)cc1)Cc1ccccc1`, the Potency was 28.2 µM (active).

In the case of `Cc1ccc(C(=O)C2=C(O)C(=O)N(Cc3cccnc3)C2c2ccc(Cl)cc2)o1` (centres undefined), the Potency result is “inactive”.

Take `Brc1ccc(C2CC(c3ccccc3)=Nc3ccccc3N2)cc1` (centres undefined): the Potency result is “inactive”.

Turning to `CCOc1ccc(S(=O)(=O)[N-]c2nc3ccccc3nc2-[n+]2ccc(NC(=O)c3ccccc3C)cc2)cc1`, the Potency result was “inactive”.

Turning to `CCn1c(NCc2ccc(OC)cc2)nc2ccccc21`, the Potency result is “inactive”.

As for `OC[C@@H]1[C@@H](c2ccc(Cl)cc2)C(c2ccc(F)cc2)=NN1c1ccccc1`, the Potency result is “inactive”.

Take `COc1ccc(Nc2cc(C(=O)NCCCN(C)Cc3ccccc3)c3ccccc3n2)c(OC)c1`: the Potency was 14.1 µM (active).
